FXN GAA850 act: increases GAA850 frataxin promoter reporter activity | activation, % at 6 µM | 360,000 compounds, 0.56% hits | AID 540364 | HEK293 lucGAA850 FXN promoter luciferase reporter, 24 h; percent of 10 µM SAHA response;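 active = activation above the average of all compounds screened plus 3 SD, cutoff fixed separately per campaign, cut at about 7.5% in these data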;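 also: 0% = DMSO wells and 100% = 10 µM SAHA wells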
SMARCA2 act: activators of SMARCA2 function; MG213 cells, MMTV-luciferase reporter, dexamethasone, overnight; 370,000 compounds, 1% hits; activation, % at 9.1 µM; in the data active = activation above about 7.8%;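 also: 0% = vehicle wells and 100% = reference activator wells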
KLK7 zymogen act: proKLK7 (human) activation, primary screen; purified proKLK7, EDANS-DABCYL substrate fluorescence; 100% is mature enzyme control, 0% vehicle; activation, % at 7 µM; AID 652039; 370,000 compounds, 0.9% hits;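 active = activation above the mean of all tested compounds plus 3 SD, computed per campaign excluding outliers beyond control limits, cut at about 13% in these data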
Target sequence (P49862 whole entry, looked up): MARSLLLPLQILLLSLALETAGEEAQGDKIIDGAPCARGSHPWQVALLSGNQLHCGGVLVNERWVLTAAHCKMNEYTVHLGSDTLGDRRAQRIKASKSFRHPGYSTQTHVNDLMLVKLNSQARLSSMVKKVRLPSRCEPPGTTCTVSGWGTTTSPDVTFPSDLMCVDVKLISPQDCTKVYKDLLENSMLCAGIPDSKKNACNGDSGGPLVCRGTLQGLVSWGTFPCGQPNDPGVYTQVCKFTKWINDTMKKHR
FAS-TE inh: blocks the thioesterase domain of human fatty acid synthase; 360,000 compounds, 0.67% hits; AID 602261; P49327; recombinant FAS-TE, OMFH fluorogenic substrate, fluorescence endpoint; inhibition, % at 15 µM;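 active = compounds whose normalised, plate-corrected inhibition of enzyme fluorescence in the single-dose primary screen is 50% or more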;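 also: 0% = DMSO with enzyme and 100% = substrate without enzyme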
KLK7 act conf: confirmation of human kallikrein-7 zymogen activators; activation, % at 7 µM; 3,200 compounds, 68% hits; shares compounds with KLK7 zymogen act; AID 686949; purified proKLK7, EDANS-DABCYL substrate fluorescence; scaled: vehicle 0, mature enzyme 100;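 active = activation, as change over the incubation, above the mean of all tested compounds plus 3 SD, cut at about 13% in these data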
EDANS-DABCYL int: counter-screen for kallikrein-7 activators: EDANS-DABCYL optical interference; shares compounds with KLK7 zymogen act; EDANS-DABCYL substrate fluorescence interference, no enzyme, 4 h; solvent 0%, active enzyme control 100%; activation, % at 7 µM; 3,200 compounds, 80% hits;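 active = activation above the all-compound mean plus 3 SD, ignoring values outside control-based bounds, cut at about 4.8% in these data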;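 also: value is the 4 h activation minus the activation read at time zero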
K7 EDANS ctr: counter-screen for kallikrein-7 activators: EDANS-DABCYL interference, dose response; EC50, µM; EDANS-DABCYL peptide fluorescence interference, no enzyme; shares compounds with KLK7 zymogen act; 250 compounds, 20% hits;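 active = compounds that raise the fluorescence signal in this interference counterscreen, with EC50 at or below 10 µM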;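 also: intact quenched peptide substrate alone read at 355 nm excitation and 520 nm emission; signal is fluorescence gain from T0 to T4 after four hours at room temperature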
* = called active by the depositor; i = inactive; x = not tested or not shown. Rows were chosen to be rich in hits. Some 2.9% of all compounds tested hit in one or more screens of this group.

SMILES	FXN GAA850 act	SMARCA2 act	KLK7 zymogen act	FAS-TE inh	KLK7 act conf	EDANS-DABCYL int	others
CCCCCNC(=O)C(c1ccccc1F)n1c(=O)c(-c2ccco2)nc2ccccc21 (centres undefined)	x	-3.9	-2.7	x	x	x
O=c1ccc(/C=C/c2ccccc2)nn1Cc1ccccc1	-1.1	-2.3	-4.3	27.9	x	x
N#Cc1c(N)n(-c2cccc(C(=O)O)c2)c2nc3ccccc3nc12	1.4	1.6	61.8*	-20.1	68.1*	65.1*
Cc1ccc(S(=O)(=O)N2CCCCC2)cc1C(=O)Nc1ccc(N2CCOCC2)cc1	1.1	-3.2	0.4	-8.6	x	x
Cn1c(-c2ccc(C=O)s2)nc2ccccc21	1.3	4.7	47.7*	-5.0	52.3*	55.6*
CC(C)N(C(=O)[C@H]1C[C@H](CC(=O)NCCC2=CCCCC2)C(=O)N2CCc3c([nH]c4cc(-c5ccco5)ccc34)[C@]12C)C(C)C	-3.2	-0.1	-3.8	24.8	x	x
Cc1cc(C)nc(NS(=O)(=O)c2ccc(N/C=C\C(=O)c3ccc(Cl)cc3)cc2)n1	2.6	-0.1	-0.8	-3.3	x	x
Nc1ccc2nc(-c3cccs3)[nH]c2c1	4.7	-1.4	73.0*	-9.8	67.1*	69.2*
COc1ccc2c(c1)C(=NO)c1cc(OC)ccc1-2	0.9	4.2	-0.4	-53.1	x	x
C=CCN(c1ccc(C(=O)Nc2ccc(C)c(C)c2)cc1)S(C)(=O)=O	-0.5	-5.2	0.1	-3.5	x	x
O=C(O)CCC(=O)NN1C(=O)c2ccccc2NC1c1ccc(F)cc1 (centres undefined)	0.0	-1.5	17.4*	-3.7	37.9*	30.6*	K7 EDANS ctr=>69.5
CCS(=O)(=O)N1CCC(C(=O)NCC2CCCO2)CC1 (centres undefined)	1.2	-1.9	0.0	-6.7	x	x
Cc1nc2ccc(-c3nc4cc(N)ccc4o3)cc2[nH]1	-4.5	0.5	28.0*	-1.3	45.9*	49.2*
Cc1ccc(NC(=O)CNCc2ccccc2OCC(=O)Nc2ccc(I)cc2)cc1	x	4.8	-0.6	x	x	x
COc1ccc(NC(=O)COc2ccc(/C=C/c3cc[n+](C)cc3)cc2OC)cc1	2.0	-0.1	30.6*	-5.8	63.7*	67.8*
Cc1cc(C(=O)Nn2c(C3CCCCC3)nc3ccccc3c2=O)ccc1[N+](=O)[O-]	-0.8	0.8	-0.1	26.5	x	x
CN(C)CCNC(=O)c1cc2c(s1)-c1ccccc1OC2	3.8	1.1	68.5*	-5.0	71.5*	67.6*
Cc1nc(C)c(-c2ccc(SCC(=O)Nc3cccc(F)c3)nn2)s1	0.5	-2.4	0.6	-1.4	x	x
COc1ccc(CN2CCC(Cc3ccccc3)CC2)c(C)c1C	-0.9	-0.3	0.1	4.3	x	x
Nc1ccc(-c2nc3ncccc3o2)c(O)c1	6.0	6.7	21.0*	-5.3	22.1*	20.9*
CC(=O)Nc1cccc(Nc2nc(-c3ccccc3)nc3ccccc23)c1	-1.7	0.9	18.9*	20.4	3.5	7.8*
COc1ccc(NC(=O)N(C)C[C@H]2OCCCC[C@H](C)Oc3ccc(NC(=O)Nc4ccc5c(c4)OCO5)cc3C(=O)N([C@@H](C)CO)C[C@@H]2C)cc1	-3.7	-3.1	0.8	29.1	x	x
CC(=O)NC1CC2CCCC(C1)N2C(=O)Nc1ccc(Cl)c(C(F)(F)F)c1 (centres undefined)	-0.6	-3.4	0.5	-1.2	x	x
O=C(Cc1ccc([N+](=O)[O-])cc1)NCc1ccccc1Cl	-0.8	2.4	40.1*	-2.8	-0.7	-1.2
CC(=O)Oc1ccc2c3c(c(=O)oc2c1C)CCCC3	-0.2	2.0	167.9*	-3.1	531.1*	499.6*
SMILES	FXN GAA850 act	SMARCA2 act	KLK7 zymogen act	FAS-TE inh	KLK7 act conf	EDANS-DABCYL int	others
Fc1ccccc1-c1nc(NCCCN2CCOCC2)c2ccccc2n1	4.1	-1.1	0.7	-6.0	x	x
COc1ccc(O)c(C(=O)c2cnn(C(=O)c3cccc(N(C)C)c3)c2)c1	1.4	5.0	50.5*	6.7	168.3*	156.8*
O=C(Nc1ccc2nc3ccccc3nc2c1)c1ccc(Br)cc1	5.8	-3.3	-0.3	-9.8	x	x
CCNC(=S)Nc1ccc2c(c1)c(=O)n(C)n2CC=C(C)C	0.7	-4.3	46.0*	-6.7	31.0*	32.8*
Cc1cc(C)c(NC(=O)COC(=O)Cc2cccs2)c(C)c1	0.0	-3.2	-0.5	4.4	x	x
CC(=O)Nc1ccc(-c2nc3ccc(NC(C)=O)cc3o2)cc1	4.3	5.3	32.9*	-5.7	25.8*	15.8*	K7 EDANS ctr=>69.5
S=C(c1ccc(-c2ccc(Br)cc2)o1)N1CCOCC1	5.6	0.4	0.2	34.0	x	x
O=C(COC(=O)Cc1ccsc1)NCC12CC3CC(CC(C3)C1)C2	1.9	-2.9	0.2	4.4	x	x
CCOC(=O)Nc1ccc([N+](=O)[O-])cc1OC	3.0	-4.7	0.9	-4.7	x	x
COc1cccc(OC)c1C(=O)Nc1nc2cc3c(cc2s1)OCO3	0.5	2.6	19.2*	-8.5	-13.4	-12.4
CC(=O)Nc1ccc(S(=O)(=O)Nc2nc3ccccc3nc2-n2ccc(=NC(=O)c3ccc(F)cc3)cc2)cc1	0.9	-0.8	81.2*	3.0	95.5*	87.3*
CN(C(=O)C1CCOC1)c1nnc(-c2ccncc2)s1 (centres undefined)	2.3	0.2	45.6*	-10.0	64.9*	70.1*
CC(C)CCNc1c(-c2cccs2)nc2ccccn12	4.3	3.9	143.6*	5.1	-8.3	-19.3
O=C(O)c1cc2cccc(S(=O)(=O)N3CCCCC3)c2cc1O	0.4	-1.9	21.2*	-1.2	84.8*	88.4*
COc1ccccc1C(=O)Nc1nc2cc3c(cc2s1)OCO3	6.0	3.8	-3.3	-1.0	x	x
CN(Cc1ccccc1F)Cc1cc(=O)oc2cc(O)c(Cl)cc12	1.1	-1.6	59.6*	-1.8	68.5*	60.7*
CCC(CO)Oc1cc(NCc2cccc(Cl)c2)c2ncn(C(C)C)c2c1 (centres undefined)	-1.4	x	x	-5.3	x	x
C=C(C(=O)O)C(CCCCCC)C(=O)O (centres undefined)	-0.1	0.9	0.7	0.7	x	x
Cn1c(CBr)c(C(=O)c2ccc([N+](=O)[O-])cc2)c(=O)n(C)c1=O	-1.6	-3.4	0.3	-1.0	x	x
CC(C)OC(=O)CSc1nc2c(cc1C#N)CCCCC2	3.2	4.5	0.3	-4.0	x	x
N#Cc1c(N)n(CCNC(=O)c2cccs2)c2nc3ccccc3nc12	1.2	3.7	53.2*	0.3	70.6*	82.2*
CCCn1c(-c2cccs2)nc2nc3ccccc3nc21	-0.5	-4.2	41.5*	-0.6	-55.1	-64.0
